Compounds without any hit were thinned out: in the full panel of roughly 79,000, 15% have a hit. Unmarked numbers belong to inactive results. The source made the active and inactive calls. No stated cut-off is given here; in the data, active means growth inhibition above about 70%; inactive means the rest. Where a SMILES comes first, the peptide text is derived from it. Bridges are numbered along the chain shown (N, C = ends). [ ]: non-standard residue; d: D form. The star is where a group is joined. Cbz = O=C(OCc1ccccc1)*; Aib = CC(C)(N)C(=O)O; OBn = c1ccc(CO*)cc1; βAla = NCCC(=O)O

The first experiment is described as follows: NCI Yeast Anticancer Drug Screen. Data for the rad50 strain (AID 155).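 Further: 0% = growth of vehicle-only cultures of the same strain.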 To be noted: S. cerevisiae rad50 strain growth inhibition; at 50.0 µM; active compounds read high. The method in brief: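 Relative growth inhibition (compound vs vehicle) was measured in yeast with a defined repair-gene alteration.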
On to `CCOC(=O)C(C#N)=C1c2ccccc2Oc2ccccc21`, for which the growth inhibition is -3.7%.
Regarding `COC(=O)C[CH2][Ge]([CH3])([CH3])[S]c1ccccc1`, the growth inhibition is 52.9%.
As to `CN(C1c2ccccc2Oc2ccccc21)S(=O)(=O)c1ccc([N+](=O)[O-])cc1`, the growth inhibition was 9.9%.
Take `Nc1cccc2sccc12`: the growth inhibition was 4.25%.
Same read-out and setting: with `Cc1ccc(OC(=O)c2cccs2)cc1` the figure was 29.6%; with `N#CN=CN1CCN(c2ccccc2)CC1`, 4.8%.
Regarding `Cc1ccc(NC(=O)CN2CCCCC2)cc1`, the growth inhibition was -16.9%.
Regarding `COc1ccc(-c2cc(-c3ccccc3)c(C#N)c(=O)n2C2OC(CO)C(O)C(O)C2O)cc1` (stereo not given), the growth inhibition is -8.2%.
With `Cc1cccc(C(O)(c2cccc(C)c2)C2(O)CCCCC2)c1`, the growth inhibition was -9.45%.
On the same count and under the same terms, with `COC(=O)c1ccccc1-n1c(-c2ccc([N+](=O)[O-])cc2)csc1=NC(=O)c1cccc([N+](=O)[O-])c1` the figure was -2.15%; with `Cc1ccc(S(=O)(=O)NC(=O)NCc2cccc(Cl)c2)cc1`, -0.3%; with `COC1OC(COS(C)(=O)=O)C2OC(C)(C)OC12` (stereo not given), 11.6%.
The same measure, in the same setting: with `N#CC(c1ccccc1)N(CCCCCCN(C(=O)c1ccccc1)C(C#N)c1ccccc1)C(=O)c1ccccc1` (stereo not given) the figure was 17.1%; with `CC1(C)C(C(=O)/C=C2\Nc3ccccc3C2(C)C)=Nc2ccccc21`, -19.5%; with `O=S(=O)(c1ccccc1)N1CN(S(=O)(=O)c2ccccc2)CN(S(=O)(=O)c2ccccc2)C1`, 0.95%.
Take `CCCCC1=CC1(C#N)[N+](=O)[O-]` (stereo not given): the growth inhibition is 33.4%.
Turning to `CC1(C)NC(=O)C(NC(=O)C(CC(=O)OCc2ccccc2)NC(=O)OCc2ccccc2)CCCCNC(=O)CCNC1=O` (stereo not given) (Cbz-D(OBn)K[Aib][βAla]; lactam 2-C; configuration not given here), the growth inhibition is -0.7%.
Consider `CC(=O)c1ccc2c(c1)-c1ccccc1C(=O)C2=O`, for which the growth inhibition was -24.6%.
Turning to `Cn1c(=O)nc2n(C)c3ccccc3cc-2c1=O`, the growth inhibition is 9.95%.
The same measure, in the same setting: with `COc1cc2c(cc1OC)C(=O)N(c1ccc(O)cc1)C2=O` the figure was -8.25%; with `O=C(NNc1ccccc1)NNc1ccccc1` (tested in a mixture with another compound), 11.1%; with `C/C(=N/NC(=O)CC#N)c1ccccc1`, 25.2%.
Same read-out and setting: with `Cc1cc(C)n(-c2ccc([N+](=O)[O-])cn2)n1` the figure was 4.55%; with `CC(C(=O)c1ccncc1)c1ccccn1` (stereo not given), 1.85%.
Same read-out and setting: with `CCSc1ccc2c3c(cccc13)C(=O)N(CCc1ccccn1)C2=O` the figure was -0.6%.
For `O=c1cc([O-])[n+](C2OC(CO)C(O)C2O)c2sccn12` (stereo not given), the growth inhibition was 10.2%.
With `CC(=O)Nc1ccc2c(c1)CCCC2`, the growth inhibition was 5.75%.
With `CC1(C)C([N+](C)(C)C)CS1(=O)=O` (stereo not given), the growth inhibition was 1.9%.
As to `CCc1cc(C(C)(C)C)cc(C(C)(C)C)c1O`, the growth inhibition is 23.6%.
For `Cc1cccc(NC(=S)NCCc2ccccn2)c1`, the growth inhibition was -6.85%.
For the compound `COC1OC2COC(c3ccccc3)OC2C(OC(C)=O)C1OS(=O)(=O)c1ccc(C)cc1` (stereo not given), the growth inhibition is -2.7%.
In the case of `Cc1nc(N)c2c(n1)C(Cc1ccccc1)N(C(=O)c1ccccc1)C2` (stereo not given), the growth inhibition is -5.6%.
On the same count and under the same terms, the figure for `COC(=O)C12OCC34C(CC5C(C)=C(O)C(=O)CC5(C)C3C(O)C1O)OC(=O)C(OC(C)=O)C24` (stereo not given) is 81.5% (active).
As to `Cn1c(COC(=O)NC2CCCCC2)c(COC(=O)NC2CCCCC2)c2ccc3cc(C=O)ccc3c21`, the growth inhibition is 5.95%.
As for `C[Si](C)(C)Nc1ncnc2c1ncn2[Si](C)(C)C`, the growth inhibition was 14.6%.
Take `O=[N+]([O-])c1ccc(OC(=S)N2CCOCC2)cc1`: the growth inhibition is -7.05%.
Still for that read-out and setting: with `O=C1c2ccccc2-c2cccc(I)c21` the figure was 15.6%; with `CCN(CC)C(=O)c1cncc(C(N)=O)c1`, 4.85%.
The same measure, in the same setting: with `CSC(=S)/C(=C/Nc1ccccn1)c1ccccc1` the figure was 39.5%.
In the case of `O=c1cc(-c2ccccc2)[nH]c2[nH]n(-c3ccccc3)c(=O)c12`, the growth inhibition is 8.55%.

Another experiment in a line: NCI Yeast Anticancer Drug Screen. Data for the mec2-1 strain (AID 157). To be noted: S. cerevisiae mec2-1 strain, at 50.0 µM, active compounds read high. The method in brief: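 Growth inhibition is read against vehicle-treated controls after compound exposure of the mec2-1 yeast strain, which is defective in DNA damage repair or cell cycle control.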
Take `CCOC(=O)C(C#N)=C1c2ccccc2Oc2ccccc21`: the growth inhibition is 0.9%.
On the same count and under the same terms, the figure for `COC(=O)C[CH2][Ge]([CH3])([CH3])[S]c1ccccc1` is 27.1%; for `CN(C1c2ccccc2Oc2ccccc21)S(=O)(=O)c1ccc([N+](=O)[O-])cc1` it is -2.7%.
The same measure, in the same setting: with `Nc1cccc2sccc12` the figure was 5.15%; with `Cc1ccc(OC(=O)c2cccs2)cc1`, 4.95%; with `N#CN=CN1CCN(c2ccccc2)CC1`, -11.2%.
As for `Cc1ccc(NC(=O)CN2CCCCC2)cc1`, the growth inhibition is -7.65%.
Regarding `COc1ccc(-c2cc(-c3ccccc3)c(C#N)c(=O)n2C2OC(CO)C(O)C(O)C2O)cc1` (stereo not given), the growth inhibition was 11.6%.
For `Cc1cccc(C(O)(c2cccc(C)c2)C2(O)CCCCC2)c1`, the growth inhibition was -0.45%.
Take `COC(=O)c1ccccc1-n1c(-c2ccc([N+](=O)[O-])cc2)csc1=NC(=O)c1cccc([N+](=O)[O-])c1`: the growth inhibition was -2.15%.
As for `Cc1ccc(S(=O)(=O)NC(=O)NCc2cccc(Cl)c2)cc1`, the growth inhibition was 28.2%.
The same measure, in the same setting: the figure for `COC1OC(COS(C)(=O)=O)C2OC(C)(C)OC12` (stereo not given) is 1.85%; for `N#CC(c1ccccc1)N(CCCCCCN(C(=O)c1ccccc1)C(C#N)c1ccccc1)C(=O)c1ccccc1` (stereo not given) it is 37%.
On the same count and under the same terms, the figure for `CC1(C)C(C(=O)/C=C2\Nc3ccccc3C2(C)C)=Nc2ccccc21` is -5.65%; for `O=S(=O)(c1ccccc1)N1CN(S(=O)(=O)c2ccccc2)CN(S(=O)(=O)c2ccccc2)C1` it is -9.35%.
For `CCCCC1=CC1(C#N)[N+](=O)[O-]` (stereo not given), the growth inhibition was 11.5%.
With `CC1(C)NC(=O)C(NC(=O)C(CC(=O)OCc2ccccc2)NC(=O)OCc2ccccc2)CCCCNC(=O)CCNC1=O` (stereo not given) (Cbz-D(OBn)K[Aib][βAla]; lactam 2-C; configuration not given here), the growth inhibition was -11.6%.
Consider `CC(=O)c1ccc2c(c1)-c1ccccc1C(=O)C2=O`, for which the growth inhibition was -22.7%.
The same measure, in the same setting: the figure for `Cn1c(=O)nc2n(C)c3ccccc3cc-2c1=O` is -12.4%; for `COc1cc2c(cc1OC)C(=O)N(c1ccc(O)cc1)C2=O` it is -17.6%.
`O=C(NNc1ccccc1)NNc1ccccc1` (tested in a mixture with another compound): the growth inhibition was -0.45%.
The same measure, in the same setting: the figure for `C/C(=N/NC(=O)CC#N)c1ccccc1` is -0.5%.
On to `Cc1cc(C)n(-c2ccc([N+](=O)[O-])cn2)n1`, for which the growth inhibition is 12%.
`CC(C(=O)c1ccncc1)c1ccccn1` (stereo not given): the growth inhibition was 6.65%.
For the compound `CCSc1ccc2c3c(cccc13)C(=O)N(CCc1ccccn1)C2=O`, the growth inhibition was -14.1%.
Regarding `O=c1cc([O-])[n+](C2OC(CO)C(O)C2O)c2sccn12` (stereo not given), the growth inhibition was 9.2%.
Same read-out and setting: with `CC(=O)Nc1ccc2c(c1)CCCC2` the figure was -4.45%; with `CC1(C)C([N+](C)(C)C)CS1(=O)=O` (stereo not given), -18.9%; with `CCc1cc(C(C)(C)C)cc(C(C)(C)C)c1O`, 18.4%.
As to `Cc1cccc(NC(=S)NCCc2ccccn2)c1`, the growth inhibition was -7.35%.
As for `COC1OC2COC(c3ccccc3)OC2C(OC(C)=O)C1OS(=O)(=O)c1ccc(C)cc1` (stereo not given), the growth inhibition is 14.1%.
Still for that read-out and setting: the figure for `Cc1nc(N)c2c(n1)C(Cc1ccccc1)N(C(=O)c1ccccc1)C2` (stereo not given) is -4.3%; for `COC(=O)C12OCC34C(CC5C(C)=C(O)C(=O)CC5(C)C3C(O)C1O)OC(=O)C(OC(C)=O)C24` (stereo not given) it is 69.5%.
With `Cn1c(COC(=O)NC2CCCCC2)c(COC(=O)NC2CCCCC2)c2ccc3cc(C=O)ccc3c21`, the growth inhibition is 7.85%.
Regarding `C[Si](C)(C)Nc1ncnc2c1ncn2[Si](C)(C)C`, the growth inhibition is 4.85%.
As to `O=[N+]([O-])c1ccc(OC(=S)N2CCOCC2)cc1`, the growth inhibition is 9.3%.
On to `O=C1c2ccccc2-c2cccc(I)c21`, for which the growth inhibition is -8.7%.
Regarding `CCN(CC)C(=O)c1cncc(C(N)=O)c1`, the growth inhibition is -14.7%.
Same read-out and setting: the figure for `CSC(=S)/C(=C/Nc1ccccn1)c1ccccc1` is 14.5%.
Turning to `O=c1cc(-c2ccccc2)[nH]c2[nH]n(-c3ccccc3)c(=O)c12`, the growth inhibition was 14.2%.
